In the supplement of paper PMC7393113:
Where a name gives a salt, the structure may show the parent alone. ± gives the standard deviation of the averaged measurements.

Test system: iBMDM (immortalised mouse bone-marrow-derived macrophages), LPS-stimulated
Test: mitochondrial superoxide (MitoSOX fluorescence) fold increase over unstimulated control; higher = more LPS-induced mitochondrial ROS (less inhibition)
Details: inhibitor concentration: 500 nM, LPS: 100 ng/ml
How it was run: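 Mitochondrial superoxide values are mean fold induction compared with untreated macrophages. Triplicate wells of immortalised mouse bone-marrow-derived macrophages in phenol-red-free 1% FCS/DMEM received kinase inhibitors (500 nM) for 30 min, then 1 μM MitoSox for 10 min, then LPS (100 ng/ml). Fluorescence (510/580 nm) was taken every 60 min for 4 h.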

Row | Structure (SMILES) | mitochondrial superoxide (time after LPS: 1 h) | mitochondrial superoxide (time after LPS: 2 h) | mitochondrial superoxide (time after LPS: 4 h)
1 | O=C1C(c2c(O)[nH]c3ccccc23)=Nc2ccccc21 [Indirubin] | 1.22 ± 0.026 | 1.34 ± 0.073 | 1.42 ± 0.048
2 | Cc1[nH]c(/C=C2\C(=O)Nc3ccccc32)c(C)c1CCC(=O)O [TSU-68 (SU6668, Orantinib)] | 2.12 ± 0.096 | 2.2 ± 0.093 | 2.16 ± 0.12
3 | C[C@@H](Oc1cc(-n2cnc3ccc(CN4CCN(C)CC4)cc32)sc1C(N)=O)c1ccccc1C(F)(F)F | 1.12 ± 0.059 | 1.22 ± 0.025 | 1.35 ± 0.048
4 | Cn1cc(-c2ccc3nnc(Sc4ccc5ncccc5c4)n3n2)cn1 | 1.33 ± 0.036 | 1.4 ± 0.04 | 1.525 ± 0.0078
5 | Cc1ccccc1CN1C2=NCCN2C(=O)C2=C1CCN(Cc1ccccc1)C2 | 1.16 ± 0.042 | 1.27 ± 0.036 | 1.34 ± 0.13
6 | C[C@]1(O)C[C@@H](c2nc(-c3ccc4ccc(-c5ccccc5)nc4c3)c3c(N)nccn32)C1 [OSI-906 (Linsitinib)] | 1.45 ± 0.18 | 1.51 ± 0.21 | 1.56 ± 0.19
7 | COc1cc2nccc(Oc3ccc(NC(=O)Nc4cc(C)on4)c(Cl)c3)c2cc1OC [Tivozanib (AV-951)] | 1.14 ± 0.031 | 1.17 ± 0.037 | 1.24 ± 0.024
8 | CCOc1cc2ncc(C#N)c(Nc3ccc(F)c(Cl)c3)c2cc1NC(=O)/C=C/CN(C)C [Pelitinib (EKB-569)] | 1.2 ± 0.018 | 1.21 ± 0.049 | 1.32 ± 0.032
9 | CN1CCN(c2nc(C3=C(c4c[nH]c5ccccc45)C(=O)NC3=O)c3ccccc3n2)CC1 [Sotrastaurin] | 1.41 ± 0.015 | 1.55 ± 0.039 | 1.749 ± 0.012
10 | CC(C)(C)n1nc(-c2ccc(Cl)cc2)c2c(N)ncnc21 | 1.11 ± 0.019 | 1.23 ± 0.074 | 1.31 ± 0.079
11 | CC(C)(C)NS(=O)(=O)c1cncc(-c2cc(F)c3nc(N)nn3c2)c1 | 1.09 ± 0.021 | 1.18 ± 0.038 | 1.31 ± 0.064
12 | Nc1cc(C(F)(F)F)c(-c2cc(N3CCOCC3)nc(N3CCOCC3)n2)cn1 [BKM120 (NVP-BKM120, Buparlisib)] | 1.33 ± 0.034 | 1.41 ± 0.024 | 1.53 ± 0.05
13 | N#Cc1ccc2[nH]c(O)c(-c3ccc(CN4CCOCC4)cn3)c2c1 | 1.08 ± 0.043 | 1.24 ± 0.097 | 1.38 ± 0.045
14 | COc1ccc(C(=O)Nc2sc3c(c2C(N)=O)CCCC3)cc1OC | 1.42 ± 0.034 | 1.49 ± 0.045 | 1.64 ± 0.03
15 | Cc1ccc(C(=O)Nc2ccc(CN3CCN(C)CC3)c(C(F)(F)F)c2)cc1C#Cc1cnc2cccnn12 | 1.08 ± 0.068 | 1.13 ± 0.014 | 1.23 ± 0.048
16 | Oc1ccc(-c2nc(-c3ccc(F)cc3)c(-c3ccncc3)[nH]2)cc1 | 1.32 ± 0.13 | 1.41 ± 0.13 | 1.57 ± 0.12
17 | CC(C)(C)c1cc(NC(=O)Nc2ccc(-c3cn4c(n3)sc3cc(OCCN5CCOCC5)ccc34)cc2)no1 [Quizartinib (AC220)] | 1.15 ± 0.027 | 1.19 ± 0.047 | 1.31 ± 0.042
18 | Cc1cc(CN2CCN(c3c(Br)cnc4nc(-c5ccc(N6CCN(C)CC6)cc5)[nH]c34)CC2)no1 | 1.27 ± 0.038 | 1.4 ± 0.019 | 1.68 ± 0.13
19 | Nc1nc(N)c2nc(-c3cccc(O)c3)c(-c3cccc(O)c3)nc2n1 | 1.18 ± 0.049 | 1.23 ± 0.1 | 1.4 ± 0.12
20 | CC(C)(C)Cn1c(N)nc2ccc(-c3[nH]c(C(C)(C)C)nc3-c3ccc(F)cc3)nc21 | 1.111 ± 0.0047 | 1.17 ± 0.032 | 1.33 ± 0.066
21 | CC(C)CCN1c2nc(Nc3cc(F)c(O)c(F)c3)ncc2N(C)C(=O)C1C (stereo not drawn) | 1.14 ± 0.036 | 1.21 ± 0.047 | 1.321 ± 0.0097
22 | Cc1cc(C(C)Nc2ccccc2)c2nc(N3CCOCC3)cc(=O)n2c1 (stereo not drawn) | 1.51 ± 0.032 | 1.66 ± 0.072 | 1.74 ± 0.094

Row | Structure (SMILES) | mitochondrial superoxide (time after LPS: 1 h) | mitochondrial superoxide (time after LPS: 2 h) | mitochondrial superoxide (time after LPS: 4 h)
23 | N#C/C(=C(/N)Sc1ccc(N)cc1)c1ccccc1C(F)(F)F | 1.35 ± 0.024 | 1.42 ± 0.092 | 1.506 ± 0.0063
24 | COc1ccc2cc(-c3nc(-c4ccc([S+](C)[O-])cc4)[nH]c3-c3ccncc3)ccc2c1 (stereo not drawn) [Tie2 kinase inhibitor] | 0.981 ± 0.069 | 1.09 ± 0.058 | 1.19 ± 0.036
25 | O=c1cc(N2CCOCC2)oc2c1ccc1ccccc12 | 1.13 ± 0.049 | 1.11 ± 0.062 | 1.17 ± 0.062
26 | Cn1cc(C2=C(c3ccc(Cl)cc3Cl)C(=O)NC2=O)c2ccccc21 | 1.46 ± 0.18 | 1.56 ± 0.22 | 1.68 ± 0.29
27 | NC(=O)c1cnc(N[C@@H]2CCCC[C@@H]2N)nc1Nc1cccc(-n2nccn2)c1 | 1.38 ± 0.058 | 1.57 ± 0.08 | 1.71 ± 0.11
28 | CCN(CCO)CCCOc1ccc2c(Nc3cc(CC(=O)Nc4cccc(F)c4)[nH]n3)ncnc2c1 [Barasertib (AZD1152-HQPA)] | 1.33 ± 0.093 | 1.39 ± 0.13 | 1.44 ± 0.13
29 | O=C(c1ccc(/C=C/c2n[nH]c3ccccc23)cc1)N1CCNCC1 | 1.09 ± 0.063 | 1.19 ± 0.067 | 1.33 ± 0.035
30 | CC(C)(O)CC(=O)NCCn1ccc2ncnc(Nc3ccc(Oc4cccc(C(F)(F)F)c4)c(Cl)c3)c21 | 1.14 ± 0.019 | 1.37 ± 0.12 | 1.62 ± 0.14
31 | COc1ccc(S(=O)(=O)N(C(C)=O)c2ccccc2/C=C/c2cc[n+]([O-])cc2)cc1 | 1.15 ± 0.035 | 1.17 ± 0.058 | 1.32 ± 0.05
32 | C[C@@]1(C(=O)Nc2ccc(F)nc2)CCCN1c1nc(Nc2cc(C3CC3)n[nH]2)c2cccn2n1 | 1.38 ± 0.051 | 1.43 ± 0.06 | 1.45 ± 0.066
33 | Cc1cc2c(F)c(Oc3ncnn4cc(OC[C@@H](C)O)c(C)c34)ccc2[nH]1 | 1.337 ± 0.0099 | 1.44 ± 0.11 | 1.53 ± 0.14
34 | CN1CCN(c2cccc(Nc3nc4c(-c5ccc(S(C)(=O)=O)cc5)cccn4n3)c2)CC1 | 1.28 ± 0.037 | 1.45 ± 0.058 | 1.65 ± 0.051
35 | Cc1cc([C@@H](C)Nc2ccccc2C(=O)O)c2nc(N3CCOCC3)cc(=O)n2c1 | 1.14 ± 0.043 | 1.22 ± 0.077 | 1.21 ± 0.027
36 | Cc1ccc(Nc2nccc(N(C)c3ccc4c(C)n(C)nc4c3)n2)cc1S(N)(=O)=O [Pazopanib] | 1.19 ± 0.042 | 1.13 ± 0.082 | 1.26 ± 0.015
37 | O=S(=O)(c1cccc2cnccc12)N1CCCNCC1 [Fasudil (HA-1077) HCl] | 1.03 ± 0.023 | 1.12 ± 0.041 | 1.31 ± 0.029
38 | O=C(c1ccc(Nc2nccc(-c3cc4ccccc4s3)n2)cc1)N1CCC(N2CCCC2)CC1 [IKK-16 (IKK Inhibitor VII)] | 1.08 ± 0.084 | 1.09 ± 0.087 | 1.16 ± 0.17
39 | O=C(Nc1cccc(Nc2ncc(Br)c(NCCc3cnc[nH]3)n2)c1)N1CCCC1 | 1.13 ± 0.088 | 1.11 ± 0.043 | 1.16 ± 0.04
40 | COc1ccc(-c2ccc3c(N4CCOC[C@@H]4C)nc(N4CCOC[C@@H]4C)nc3n2)cc1CO | 1.14 ± 0.024 | 1.19 ± 0.031 | 1.25 ± 0.025
41 | C=CC(=O)N1CCC[C@@H](n2nc(-c3ccc(Oc4ccccc4)cc3)c3c(N)ncnc32)C1 | 1.26 ± 0.099 | 1.32 ± 0.041 | 1.46 ± 0.043
42 | Nc1ncnc2c1c(-c1cccc(OCc3ccccc3)c1)cn2C1CC(CN2CCC2)C1 (stereo not drawn) | 1.36 ± 0.069 | 1.48 ± 0.037 | 1.63 ± 0.029
43 | Cc1[nH]c(/C=C2\C(=O)Nc3ccc(S(=O)(=O)Cc4c(Cl)cccc4Cl)cc32)c(C)c1C(=O)N1CCC[C@@H]1CN1CCCC1 | 1.56 ± 0.039 | 1.61 ± 0.027 | 1.77 ± 0.028
44 | O=c1cc(-c2cccc3c2Sc2ccccc2S3)oc(N2CCOCC2)c1 | 1.39 ± 0.034 | 1.48 ± 0.063 | 1.51 ± 0.084

Row | Structure (SMILES) | mitochondrial superoxide (time after LPS: 1 h) | mitochondrial superoxide (time after LPS: 2 h) | mitochondrial superoxide (time after LPS: 4 h)
45 | CC(C)c1cnn2c(NCc3ccccc3)cc(NCCCCCCN)nc12 | 1.16 ± 0.054 | 1.25 ± 0.025 | 1.47 ± 0.059
46 | CCN(CC)CCCCNc1ncc2cc(-c3cc(OC)cc(OC)c3)c(NC(=O)NC(C)(C)C)nc2n1 | 1.16 ± 0.036 | 1.11 ± 0.048 | 1.12 ± 0.045
47 | N#CC(=C(/N)Sc1ccccc1N)/C(C#N)=C(\N)Sc1ccccc1N | 1.36 ± 0.043 | 1.4 ± 0.048 | 1.45 ± 0.047
48 | NC(=O)c1ncn([C@@H]2O[C@H](CO)[C@@H](O)[C@H]2O)c1N [Acadesine] | 1.108 ± 0.0017 | 1.2 ± 0.043 | 1.36 ± 0.027
49 | COc1cc(Nc2ncc(F)c(Nc3ccc4c(n3)N(COP(=O)(O)O)C(=O)C(C)(C)O4)n2)cc(OC)c1OC [Fostamatinib (R788)] | 1.29 ± 0.026 | 1.429 ± 0.0045 | 1.71 ± 0.034
50 | O=C(NCc1ccccc1)c1csc(Nc2ccncn2)n1 [Thiazovivin] | 1.11 ± 0.012 | 1.2 ± 0.078 | 1.29 ± 0.11
51 | C#Cc1cccc(Nc2ncnc3cc(OC)c(OCCCCCCC(=O)NO)cc23)c1 | 1.189 ± 0.011 | 1.2 ± 0.047 | 1.22 ± 0.051
52 | CCCCCCCCCCCCc1ccc(S(=O)(=O)Nc2nncs2)cc1 | 1.21 ± 0.041 | 1.2 ± 0.016 | 1.2 ± 0.038
53 | C[S+]([O-])c1ccc(-c2nc(-c3ccc(F)cc3)c(-c3ccncc3)[nH]2)cc1 (stereo not drawn) | 1.39 ± 0.14 | 1.5 ± 0.16 | 1.6 ± 0.18
54 | COc1cc2ncnc(Nc3ccc(Cl)cc3F)c2cc1OC | 1.12 ± 0.029 | 1.24 ± 0.037 | 1.271 ± 0.0046
55 | Cc1ccc(S(=O)(=O)Nc2nc3ccccc3nc2Nc2ccc3nsnc3c2)cc1 | 1.4 ± 0.089 | 1.48 ± 0.091 | 1.56 ± 0.041
56 | Cn1cnc(=N)c2[nH]cnc21 [3-Methyladenine] | 1.25 ± 0.078 | 1.34 ± 0.12 | 1.58 ± 0.15
57 | FC(F)c1nc2ccccc2n1-c1nc(N2CCOCC2)nc(N2CCOCC2)n1 | 1.53 ± 0.029 | 1.71 ± 0.068 | 1.8 ± 0.038
58 | Cc1ccc(NC(=O)c2ccc(CN3CCN(C)CC3)cc2)cc1Nc1nccc(-c2cccnc2)n1 [Imatinib Mesylate (STI571)] | 1.626 ± 0.013 | 1.76 ± 0.045 | 1.72 ± 0.03
59 | Cc1ccc(F)c(NC(=O)Nc2ccc(-c3cccc4[nH]nc(N)c34)cc2)c1 [Linifanib (ABT-869)] | 1.66 ± 0.077 | 1.72 ± 0.074 | 1.83 ± 0.067
60 | Nc1ncnc2c1c(-c1cccc(OCc3ccccc3)c1)cn2C1CC(CN2CCCC2)C1 (stereo not drawn) | 1.44 ± 0.15 | 1.55 ± 0.18 | 1.62 ± 0.21
61 | Cc1c(CN2CCN(C(=O)[C@H](C)O)CC2)sc2c(N3CCOCC3)nc(-c3cnc(N)nc3)nc12 | 1.266 ± 0.011 | 1.44 ± 0.057 | 1.5 ± 0.061
62 | CNC(=O)c1cc(Oc2ccc(NC(=O)Nc3cc(C(C)(C)C)nn3-c3ccc4ncccc4c3)c(F)c2)ccn1 [DCC-2036 (Rebastinib)] | 1.17 ± 0.012 | 1.33 ± 0.075 | 1.6 ± 0.03
63 | CCOc1cc2ncc(C#N)c(Nc3ccc(OCc4ccccn4)c(Cl)c3)c2cc1NC(=O)/C=C/CN(C)C [Neratinib (HKI-272)] | 1.06 ± 0.1 | 1.19 ± 0.14 | 1.27 ± 0.092
64 | COc1c(C)c(C(=O)c2ccc(N)c(C(=O)O)c2)n2ccccc12 | 1.19 ± 0.076 | 1.26 ± 0.036 | 1.32 ± 0.062
65 | CNC(=O)c1ccc(-c2cnc3ncc(Cc4ccc5ncccc5c4)n3n2)cc1F | 1.12 ± 0.033 | 1.36 ± 0.16 | 1.58 ± 0.14
66 | CN1CCN(c2ccc3nc(-c4c(N)c5c(F)cccc5[nH]c4=O)[nH]c3c2)CC1 [Dovitinib (TKI-258) Dilactic Acid] | 1.28 ± 0.073 | 1.32 ± 0.03 | 1.51 ± 0.041
